Measured values taken from PubChem BioAssay (NCATS).
Inconclusive results are not listed. Activity calls are given as the source filed them. Unless noted, the call rests on the fitted dose curve.

Legend:
[1] = qHTS for Inhibitors of the Functional Ribonucleoprotein Complex (vRNP) of Lassa (LASV) Arenavirus: LASV Primary Screen - GLuc reporter signal (AID 1347082; calls by dose curve; tested in HEK293 reporter line; further: nearly all actives have a fitted effect of over 60% in size)
[2] = qHTS for Inhibitors of the Functional Ribonucleoprotein Complex (vRNP) of Lassa (LASV) Arenavirus: Viability assay - alamar blue signal for LASV Primary Screen (AID 1347083; calls by dose curve; tested in HEK293 reporter line; further: nearly all actives have a fitted effect of over 80% in size)
[3] = qHTS for Inhibitors of the Functional Ribonucleoprotein Complex (vRNP) of Lymphocytic Choriomeningitis Arenaviruses (LCMV): Viability assay - alamar blue signal for LCMV Primary Screen (AID 1347085; calls by dose curve; tested in HEK293 reporter line; further: nearly all actives have a fitted effect of over 80% in size)
[4] = target: Nucleoprotein (Lymphocytic choriomeningitis virus (strain Armstrong)) (UniProt P09992); experiment: qHTS for Inhibitors of the Functional Ribonucleoprotein Complex (vRNP) of Lymphocytic Choriomeningitis Arenaviruses (LCMV): LCMV Primary Screen - GLuc reporter signal (AID 1347086); further: nearly all actives have a fitted effect of over 70% in size

Measured: Potency
Further: series mostly up to about 57 µM.

Nucleoprotein (Lymphocytic choriomeningitis virus (strain Armstrong)), sequence (P09992 whole entry, looked up): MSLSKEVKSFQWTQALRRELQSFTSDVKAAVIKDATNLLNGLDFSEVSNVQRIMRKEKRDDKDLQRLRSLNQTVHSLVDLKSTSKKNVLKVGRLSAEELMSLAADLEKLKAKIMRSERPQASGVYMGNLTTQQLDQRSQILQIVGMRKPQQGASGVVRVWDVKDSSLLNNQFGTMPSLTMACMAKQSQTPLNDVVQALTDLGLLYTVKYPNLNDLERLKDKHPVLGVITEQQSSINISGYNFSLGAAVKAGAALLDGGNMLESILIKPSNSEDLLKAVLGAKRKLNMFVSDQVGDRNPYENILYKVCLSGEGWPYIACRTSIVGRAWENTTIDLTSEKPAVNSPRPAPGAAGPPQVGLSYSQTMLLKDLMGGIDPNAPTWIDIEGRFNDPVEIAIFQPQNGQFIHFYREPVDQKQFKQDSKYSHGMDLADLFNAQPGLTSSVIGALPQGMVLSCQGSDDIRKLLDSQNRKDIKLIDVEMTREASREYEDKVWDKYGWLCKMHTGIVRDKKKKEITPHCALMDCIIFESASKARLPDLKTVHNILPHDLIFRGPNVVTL

C[N+](C)(CCOc1ccccc1)Cc1cccs1
inactive: all assays above

COc1ccc(C(=O)NCc2ccc(OCCN(C)C)cc2)cc1OC
inactive: all assays above

CCOC(=O)c1ccc(O)cc1
inactive: all assays above

Cc1noc(NS(=O)(=O)c2ccc(N)cc2)c1C
inactive: all assays above

O=[N+]([O-])c1ccc(/C=N\O)o1
inactive: all assays above

COc1ccc(C(=O)c2ccccc2O)c(O)c1
inactive: all assays above
